The results in this text go back to ChEMBL document CHEMBL1961873, “Compounds: GSK PKIS; Assays: Nanosyn kinase panel” (2012).

In assay [1] the target is Ribosomal protein S6 kinase alpha-6 (Homo sapiens) (UniProt Q9UK32). Conditions: at 1 µM.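 Further: each value is a mean inhibition of RSK4 from a GSK PKIS panel screen.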
The target of assay [2] is T1, Serine/threonine-protein kinase Sgk1 (Homo sapiens) (UniProt O00141).
T1 sequence (whole entry): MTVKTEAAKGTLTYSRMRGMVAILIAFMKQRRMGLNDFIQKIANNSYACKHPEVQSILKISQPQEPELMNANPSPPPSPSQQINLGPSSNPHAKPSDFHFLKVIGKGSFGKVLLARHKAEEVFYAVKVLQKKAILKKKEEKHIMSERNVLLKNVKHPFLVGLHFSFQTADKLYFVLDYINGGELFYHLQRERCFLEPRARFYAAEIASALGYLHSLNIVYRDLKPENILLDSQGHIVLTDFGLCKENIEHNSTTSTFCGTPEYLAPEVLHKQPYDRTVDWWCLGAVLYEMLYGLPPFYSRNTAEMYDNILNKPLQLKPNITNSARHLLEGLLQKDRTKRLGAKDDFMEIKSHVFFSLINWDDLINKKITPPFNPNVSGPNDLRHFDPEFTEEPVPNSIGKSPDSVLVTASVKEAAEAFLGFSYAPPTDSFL
Conditions: at 0.1 µM.

Assay [3] concerns the target T1, Serine/threonine-protein kinase Sgk1 (Homo sapiens). Conditions: at 1 µM.
Assay [4] has as its target T2, Serine/threonine-protein kinase Sgk2 (Homo sapiens) (UniProt Q9HBY8).
T2 sequence (whole entry): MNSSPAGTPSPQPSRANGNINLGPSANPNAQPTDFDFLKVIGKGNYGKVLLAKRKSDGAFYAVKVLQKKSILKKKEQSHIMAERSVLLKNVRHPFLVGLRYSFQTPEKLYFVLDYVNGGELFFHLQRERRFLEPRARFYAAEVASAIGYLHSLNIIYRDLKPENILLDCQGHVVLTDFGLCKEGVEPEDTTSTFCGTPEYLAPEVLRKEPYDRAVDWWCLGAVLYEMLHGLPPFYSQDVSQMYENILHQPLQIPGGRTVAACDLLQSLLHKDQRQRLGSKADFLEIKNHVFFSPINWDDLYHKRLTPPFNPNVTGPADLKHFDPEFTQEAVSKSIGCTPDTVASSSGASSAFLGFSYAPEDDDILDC
Conditions: at 0.1 µM.

Assay [5] deals with T2, Serine/threonine-protein kinase Sgk2 (Homo sapiens). Conditions: at 1 µM.
Assay [6] deals with T3, Serine/threonine-protein kinase Sgk3 (Homo sapiens) (UniProt Q96BR1).
T3 sequence (whole entry): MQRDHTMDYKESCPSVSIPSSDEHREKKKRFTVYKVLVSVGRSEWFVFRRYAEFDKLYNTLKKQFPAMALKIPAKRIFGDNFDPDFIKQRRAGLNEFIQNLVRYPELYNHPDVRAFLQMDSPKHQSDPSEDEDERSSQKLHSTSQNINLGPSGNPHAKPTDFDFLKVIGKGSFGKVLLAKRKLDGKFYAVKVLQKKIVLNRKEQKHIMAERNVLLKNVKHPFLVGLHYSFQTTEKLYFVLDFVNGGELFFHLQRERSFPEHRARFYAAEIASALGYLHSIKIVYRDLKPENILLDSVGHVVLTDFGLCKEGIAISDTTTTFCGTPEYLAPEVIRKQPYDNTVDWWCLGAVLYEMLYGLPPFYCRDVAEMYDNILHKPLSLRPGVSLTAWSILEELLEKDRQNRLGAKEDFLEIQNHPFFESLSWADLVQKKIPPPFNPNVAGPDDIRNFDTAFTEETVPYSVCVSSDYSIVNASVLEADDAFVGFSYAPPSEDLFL
Conditions: at 0.1 µM.

The target in assay [7] is T3, Serine/threonine-protein kinase Sgk3 (Homo sapiens). Conditions: at 1 µM.
The target of assay [8] is 5'-AMP-activated protein kinase catalytic subunit alpha-1 (Homo sapiens) (UniProt Q13131). Conditions: at 0.1 µM.
5'-AMP-activated protein kinase catalytic subunit alpha-1 (Homo sapiens), sequence (Q13131 whole entry, looked up): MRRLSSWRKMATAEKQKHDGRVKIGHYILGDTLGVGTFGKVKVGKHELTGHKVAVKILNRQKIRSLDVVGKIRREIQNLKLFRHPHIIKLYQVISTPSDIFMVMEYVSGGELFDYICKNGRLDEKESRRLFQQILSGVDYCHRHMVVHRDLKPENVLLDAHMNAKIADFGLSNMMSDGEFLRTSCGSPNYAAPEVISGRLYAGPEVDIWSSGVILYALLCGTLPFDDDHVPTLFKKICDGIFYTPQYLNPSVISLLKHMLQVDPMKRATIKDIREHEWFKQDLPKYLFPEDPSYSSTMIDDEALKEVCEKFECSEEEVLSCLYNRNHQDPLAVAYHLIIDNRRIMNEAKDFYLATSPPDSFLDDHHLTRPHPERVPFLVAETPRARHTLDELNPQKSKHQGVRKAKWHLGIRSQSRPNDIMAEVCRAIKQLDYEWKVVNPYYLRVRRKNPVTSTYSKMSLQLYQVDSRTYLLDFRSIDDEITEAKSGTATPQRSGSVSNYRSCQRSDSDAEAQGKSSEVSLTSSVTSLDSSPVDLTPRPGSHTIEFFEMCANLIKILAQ
Assay [9] has the same target. Conditions: at 1 µM.
The target in assay [10] is 5'-AMP-activated protein kinase catalytic subunit alpha-2 (Homo sapiens) (UniProt P54646). Conditions: at 0.1 µM.
5'-AMP-activated protein kinase catalytic subunit alpha-2 (Homo sapiens), sequence (P54646 whole entry, looked up): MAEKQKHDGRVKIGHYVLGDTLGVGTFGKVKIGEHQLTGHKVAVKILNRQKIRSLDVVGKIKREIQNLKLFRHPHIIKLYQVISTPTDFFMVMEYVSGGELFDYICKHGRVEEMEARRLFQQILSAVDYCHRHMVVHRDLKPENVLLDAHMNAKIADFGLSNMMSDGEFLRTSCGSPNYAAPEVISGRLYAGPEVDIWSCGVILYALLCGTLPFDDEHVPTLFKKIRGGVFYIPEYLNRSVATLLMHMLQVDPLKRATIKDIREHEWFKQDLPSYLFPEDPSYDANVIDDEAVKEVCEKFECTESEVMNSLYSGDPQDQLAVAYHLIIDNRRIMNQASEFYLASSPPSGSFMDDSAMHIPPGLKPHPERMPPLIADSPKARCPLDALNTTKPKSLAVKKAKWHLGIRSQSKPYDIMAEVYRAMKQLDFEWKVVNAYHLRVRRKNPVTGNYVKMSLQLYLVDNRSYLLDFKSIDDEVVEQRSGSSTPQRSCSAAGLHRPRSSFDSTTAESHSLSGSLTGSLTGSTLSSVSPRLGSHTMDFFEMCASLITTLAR
Assay [11] shares this target. Conditions: at 1 µM.
Assay [12] deals with T4, NUAK family SNF1-like kinase 1 (Homo sapiens) (UniProt O60285).
T4 sequence (whole entry): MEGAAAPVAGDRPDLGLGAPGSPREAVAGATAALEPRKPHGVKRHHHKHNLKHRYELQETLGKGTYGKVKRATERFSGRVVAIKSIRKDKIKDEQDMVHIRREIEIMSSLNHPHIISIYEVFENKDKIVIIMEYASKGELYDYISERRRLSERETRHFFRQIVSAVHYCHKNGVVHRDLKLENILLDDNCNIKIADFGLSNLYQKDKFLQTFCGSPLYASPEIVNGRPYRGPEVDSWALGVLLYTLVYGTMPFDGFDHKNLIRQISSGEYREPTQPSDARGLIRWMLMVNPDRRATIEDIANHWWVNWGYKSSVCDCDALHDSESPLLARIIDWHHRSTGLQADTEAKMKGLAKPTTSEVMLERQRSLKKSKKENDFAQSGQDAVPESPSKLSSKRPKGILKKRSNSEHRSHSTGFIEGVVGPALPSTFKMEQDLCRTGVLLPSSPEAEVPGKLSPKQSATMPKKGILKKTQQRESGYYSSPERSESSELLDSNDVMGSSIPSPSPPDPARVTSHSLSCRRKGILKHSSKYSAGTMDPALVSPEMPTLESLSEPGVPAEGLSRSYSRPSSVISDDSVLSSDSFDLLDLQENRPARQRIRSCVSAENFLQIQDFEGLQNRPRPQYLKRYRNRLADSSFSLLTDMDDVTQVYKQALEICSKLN
Conditions: at 0.1 µM.

Assay [13] deals with T4, NUAK family SNF1-like kinase 1 (Homo sapiens). Conditions: at 1 µM.
Assay [14] concerns the target T5, Serine/threonine-protein kinase BRSK1 (Homo sapiens) (UniProt Q8TDC3).
T5 sequence (whole entry): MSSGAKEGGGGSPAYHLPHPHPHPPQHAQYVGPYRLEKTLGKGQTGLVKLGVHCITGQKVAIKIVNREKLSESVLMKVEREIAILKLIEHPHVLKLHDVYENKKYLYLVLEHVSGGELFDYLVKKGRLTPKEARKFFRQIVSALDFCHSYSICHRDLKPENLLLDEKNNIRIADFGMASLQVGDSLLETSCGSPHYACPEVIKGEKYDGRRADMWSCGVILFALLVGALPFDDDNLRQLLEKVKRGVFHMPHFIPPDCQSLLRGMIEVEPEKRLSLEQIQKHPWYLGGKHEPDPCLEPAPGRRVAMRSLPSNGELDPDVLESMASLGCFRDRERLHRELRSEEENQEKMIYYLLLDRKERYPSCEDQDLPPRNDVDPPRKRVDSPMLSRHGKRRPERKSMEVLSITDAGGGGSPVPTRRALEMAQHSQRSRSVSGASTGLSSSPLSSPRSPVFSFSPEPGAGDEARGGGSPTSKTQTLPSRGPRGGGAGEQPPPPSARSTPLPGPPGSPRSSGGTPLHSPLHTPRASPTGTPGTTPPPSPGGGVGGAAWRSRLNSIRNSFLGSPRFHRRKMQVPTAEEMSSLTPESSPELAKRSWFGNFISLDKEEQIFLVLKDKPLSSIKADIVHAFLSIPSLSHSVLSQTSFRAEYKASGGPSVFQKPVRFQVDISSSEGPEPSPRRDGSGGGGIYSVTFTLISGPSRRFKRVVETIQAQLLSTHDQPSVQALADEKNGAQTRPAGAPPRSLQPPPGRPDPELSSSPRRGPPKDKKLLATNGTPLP
Conditions: at 0.1 µM.

Assay [15] has as its target T5, Serine/threonine-protein kinase BRSK1 (Homo sapiens). Conditions: at 1 µM.
The target in assay [16] is T6, Serine/threonine-protein kinase BRSK2 (Homo sapiens) (UniProt Q8IWQ3).
T6 sequence (whole entry): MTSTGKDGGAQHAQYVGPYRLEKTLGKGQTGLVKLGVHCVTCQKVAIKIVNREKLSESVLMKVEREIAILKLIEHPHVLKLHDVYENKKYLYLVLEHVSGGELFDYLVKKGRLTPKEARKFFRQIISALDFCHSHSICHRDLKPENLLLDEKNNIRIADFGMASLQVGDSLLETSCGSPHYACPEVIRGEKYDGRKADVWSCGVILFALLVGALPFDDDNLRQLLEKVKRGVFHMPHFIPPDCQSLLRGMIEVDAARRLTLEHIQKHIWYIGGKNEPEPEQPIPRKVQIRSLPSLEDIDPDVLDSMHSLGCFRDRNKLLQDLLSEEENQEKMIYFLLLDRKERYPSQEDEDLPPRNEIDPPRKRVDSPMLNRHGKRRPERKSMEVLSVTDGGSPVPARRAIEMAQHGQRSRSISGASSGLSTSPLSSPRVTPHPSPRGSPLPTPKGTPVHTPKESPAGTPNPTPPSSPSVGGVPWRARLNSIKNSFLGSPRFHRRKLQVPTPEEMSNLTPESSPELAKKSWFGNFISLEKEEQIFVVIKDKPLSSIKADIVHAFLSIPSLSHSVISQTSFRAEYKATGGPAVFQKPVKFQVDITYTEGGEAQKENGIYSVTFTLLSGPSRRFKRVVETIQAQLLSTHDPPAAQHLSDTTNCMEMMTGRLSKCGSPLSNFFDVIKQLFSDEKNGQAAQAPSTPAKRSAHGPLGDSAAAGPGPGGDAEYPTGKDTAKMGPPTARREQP
Conditions: at 0.1 µM.

Assay [17] deals with T6, Serine/threonine-protein kinase BRSK2 (Homo sapiens). Conditions: at 1 µM.
Assay [18] deals with Calcium/calmodulin-dependent protein kinase type 1D (Homo sapiens) (UniProt Q8IU85). Conditions: at 0.1 µM.
Calcium/calmodulin-dependent protein kinase type 1D (Homo sapiens), sequence (Q8IU85 whole entry, looked up): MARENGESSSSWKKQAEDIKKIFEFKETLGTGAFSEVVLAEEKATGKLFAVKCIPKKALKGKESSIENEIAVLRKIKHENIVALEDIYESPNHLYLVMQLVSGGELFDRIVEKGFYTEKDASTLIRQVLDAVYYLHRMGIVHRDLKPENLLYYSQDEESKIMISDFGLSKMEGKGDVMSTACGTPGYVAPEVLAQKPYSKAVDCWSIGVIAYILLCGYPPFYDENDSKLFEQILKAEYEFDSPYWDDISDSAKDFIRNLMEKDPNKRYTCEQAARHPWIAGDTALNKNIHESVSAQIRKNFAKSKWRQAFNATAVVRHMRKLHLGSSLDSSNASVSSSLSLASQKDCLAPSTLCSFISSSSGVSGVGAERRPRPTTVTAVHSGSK
Assay [19] has the same target. Conditions: at 1 µM.
For assay [20], the target named is Calcium/calmodulin-dependent protein kinase type II subunit alpha (Homo sapiens) (UniProt Q9UQM7). Conditions: at 0.1 µM.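 Further: reported values are averages (mean inhibition of CAMK2A).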
Calcium/calmodulin-dependent protein kinase type II subunit alpha (Homo sapiens), sequence (Q9UQM7 whole entry): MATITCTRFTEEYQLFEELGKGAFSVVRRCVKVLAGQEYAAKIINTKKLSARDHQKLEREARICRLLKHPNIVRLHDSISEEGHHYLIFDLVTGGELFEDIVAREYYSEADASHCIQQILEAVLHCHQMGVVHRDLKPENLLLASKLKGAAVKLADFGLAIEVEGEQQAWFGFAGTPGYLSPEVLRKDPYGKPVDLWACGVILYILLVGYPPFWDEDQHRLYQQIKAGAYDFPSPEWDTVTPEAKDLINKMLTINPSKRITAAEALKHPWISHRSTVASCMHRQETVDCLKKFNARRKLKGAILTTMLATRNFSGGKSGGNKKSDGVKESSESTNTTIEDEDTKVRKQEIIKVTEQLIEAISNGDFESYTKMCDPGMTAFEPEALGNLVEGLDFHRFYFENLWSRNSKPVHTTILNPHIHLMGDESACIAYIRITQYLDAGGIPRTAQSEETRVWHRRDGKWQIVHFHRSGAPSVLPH

Ribosomal protein S6 kinase alpha-6 (Homo sapiens), sequence (Q9UK32 whole entry): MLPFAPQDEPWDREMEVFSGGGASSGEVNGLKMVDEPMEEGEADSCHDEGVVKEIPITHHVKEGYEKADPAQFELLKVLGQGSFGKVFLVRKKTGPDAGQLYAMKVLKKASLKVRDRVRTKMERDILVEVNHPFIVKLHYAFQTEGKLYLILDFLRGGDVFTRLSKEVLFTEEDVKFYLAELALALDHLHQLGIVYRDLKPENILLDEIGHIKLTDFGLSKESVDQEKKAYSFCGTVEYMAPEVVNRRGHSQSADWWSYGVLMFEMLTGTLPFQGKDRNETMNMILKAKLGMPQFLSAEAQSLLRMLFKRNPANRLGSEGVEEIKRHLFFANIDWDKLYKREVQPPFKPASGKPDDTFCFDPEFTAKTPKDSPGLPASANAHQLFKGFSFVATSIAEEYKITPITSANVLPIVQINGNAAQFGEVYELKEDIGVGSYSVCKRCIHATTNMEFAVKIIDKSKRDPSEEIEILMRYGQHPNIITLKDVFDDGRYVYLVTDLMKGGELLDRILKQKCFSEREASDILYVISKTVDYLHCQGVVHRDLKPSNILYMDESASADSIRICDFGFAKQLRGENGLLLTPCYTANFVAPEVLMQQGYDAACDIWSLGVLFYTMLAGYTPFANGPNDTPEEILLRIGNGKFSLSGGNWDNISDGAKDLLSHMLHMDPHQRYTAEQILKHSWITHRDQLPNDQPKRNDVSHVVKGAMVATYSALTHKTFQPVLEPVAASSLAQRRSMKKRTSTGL

On to `COc1ccc2[nH]c3c4[nH]c5ccc(OC)cc5c4c4c(c3c2c1)C(=O)NC4=O`, for which the inhibition in assay [1] came to 88%; in assay [2], 21.8%; in [3], 63.8%; in [4] it was 16.6%; in assay [5], 59.4%; in assay [6], 9.76%. Also, the inhibition in assay [7] was found to be 40.2%; in [8] it was 37%; in [9] it was 78%; in assay [10], 17.9%; in [11], 51.6%; in [12] it was 78%. Also, the inhibition in [13] is 77.3%; in [14], 71.3%; in assay [15] it was 102%; in [16], 92.2%; in [17] it was 94.9%; in assay [18], 6.96%. The figures for the inhibition in [19] and in [20] were 39.6% and 6.99%, respectively.

With `CS(=O)(=O)CCNCc1ccc(-c2ccc3ncnc(Nc4ccc(OCc5ccccc5)c(C(F)(F)F)c4)c3c2)o1`, the inhibition in assay [1] is 0.75%; in [2] it was 3.38%; in assay [3] it was 3.03%; in assay [4] it was 1.55%; in assay [5], 1.26%; in assay [6], 2.51%. For the same compound, the inhibition in assay [7] was 4.06%; in [8] it was 3.06%; in assay [9] it was 2.92%; in assay [10], -6.64%; in assay [11] it was 3.87%; in [12], -0.55%. Moreover, the inhibition in assay [13] was -0.02%; in assay [14], 0.14%; in assay [15] it was 4.02%; in assay [16], 3.18%; in assay [17] it was 4.31%; in assay [18] it was 0.11%. Further, the inhibition worked out at 4.44% in assay [19] and 2.86% in [20].

As to `Nc1ncc(-c2cccc(S(N)(=O)=O)c2)c2scc(-c3ccc(F)c(Cl)c3)c12`, the inhibition is 3.24% in assay [1]; 2.77% in assay [2]; 2.35% in assay [3]; -0.69% in [4]; 4.55% in assay [5]; 3.54% in assay [6]. Also, the inhibition in assay [7] turned out to be 0.56%; in [8], 3.66%; in [9], 4.69%; in [10] it was 0.92%; in [11], 4.34%; in assay [12], 0.82%. Also, the inhibition in assay [13] worked out at 2.44%; in assay [14] it was 1.61%; in [15], 5.62%; in [16], 3.28%; in assay [17], 6.56%; in assay [18], 1.24%. Further, the inhibition amounted to 0.88% in [19] and 3.36% in [20].

As usually defined, the inhibition is the relative decrease from the control value, in per cent.
